{"source": "the supplement of paper PMC8728848", "binders": {"B1": {"name": "Cohesin-marm-DC-ASGPR (protein)", "chain": "LDITSHHHHHHDDLDAVRIKVDTVNAKPGDTVRIPVRFSGIPSKGIANCDFVYSYDPNVLEIIEIEPGDIIVDPNPDKSFDTAVYPDRKIIVFLFAEDSGTGAYAITKDGVFATIVAKVKEGAPNGLSVIKFVEVGGFANNDLVEQKTQFFDGGVNVGDTTEPATPTTPVTTPTTTDDLDAASSKFQRDLVTLRTDFSNFTSNTLAEIQALTSQGSSLQETIASLKAEVEGHKQELQAGASELQEHNKQKAHLGRCPHTCVCPSSFVCVPVHSEILLRVQQLVQDLNKLSCQVAILKNNATTERTCCPINWVEHQGSCYWFSRSGKTWPEAERYCQLENTHLVVINSREEQNFVQAHLGSAYTWMGLSDPEGVWKWVDGTDYSSGFQNWKPGQPDDWQGHGLGGGEDCAHFHPDGRWNDDVCQRSYHWVCEAGLTQASQDSHAS"}}, "assay_in_all_cases": "glycan array binding signal (z-score within array); higher = stronger binding", "conditions_in_all_cases": "glycan notation: IUPAC condensed, linker removed", "key": {"[1]": {"biological_target": "Fuc(a1-2)Gal(b1-4)GlcNAc(b1-2)[Fuc(a1-2)Gal(b1-4)GlcNAc(b1-4)]Man(a1-3)[Fuc(a1-2)Gal(b1-4)GlcNAc(b1-2)Man(a1-6)]Man(b1-4)GlcNAc(b1-4)GlcNAc", "in_short": "(§1)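 Glycan array data came from 3228 arrays in the Consortium for Functional Glycomics database, and only arrays with an available protein sequence were kept. Glycan names were put into IUPAC-condensed notation, and columns mapping to the same glycan were averaged. The binding signal is a within-array Z-score, averaged across arrays of one protein sequence run at different concentrations or buffers and across linkers. A negative Z-score can be read as non-binding.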"}, "[2]": {"biological_target": "Fuc(a1-2)Gal(b1-4)GlcNAc(b1-3)[Fuc(a1-2)Gal(b1-4)GlcNAc(b1-6)]GalNAc", "in_short": "as §1"}, "[3]": {"biological_target": "Fuc(a1-2)Gal(b1-4)GlcNAc(b1-6)GalNAc", "in_short": "as §1"}, "[4]": {"biological_target": "Fuc(a1-2)[Gal(a1-3)]Gal(b1-3)GlcNAc(b1-6)GalNAc", "in_short": "as §1"}, "[5]": {"biological_target": "Fuc(a1-2)[Gal(a1-3)]Gal(b1-4)GlcNAc", "in_short": "as §1"}, "[6]": {"biological_target": "Fuc(a1-2)[Gal(a1-3)]Gal(b1-4)GlcNAc(b1-2)Man", "in_short": "as §1"}, "[7]": {"biological_target": "Fuc(a1-2)[Gal(a1-3)]Gal(b1-4)GlcNAc(b1-3)[Fuc(a1-2)[Gal(a1-3)]Gal(b1-4)GlcNAc(b1-6)]GalNAc", "in_short": "as §1"}, "[8]": {"biological_target": "Fuc(a1-2)[GalNAc(a1-3)]Gal(b1-4)GlcNAc(b1-6)GalNAc", "in_short": "as §1"}, "[9]": {"biological_target": "Fuc(a1-2)[GalNAc(a1-4)]Gal(b1-4)GlcNAc", "in_short": "as §1"}, "[10]": {"biological_target": "Gal(a1-4)Gal(b1-4)GlcNAc(b1-2)Man(a1-3)[Gal(a1-4)Gal(b1-4)GlcNAc(b1-2)Man(a1-6)]Man(b1-4)GlcNAc(b1-4)GlcNAc", "in_short": "as §1"}, "Gal(b1-3)Gal": {"biological_target": "Gal(b1-3)Gal", "in_short": "as §1"}, "[11]": {"biological_target": "Gal(b1-3)GlcNAc(b1-6)[Gal(b1-3)]GalNAc", "in_short": "as §1"}, "[12]": {"biological_target": "Gal(b1-3)[Fuc(a1-4)]GlcNAc(b1-2)Man(a1-3)[Gal(b1-3)[Fuc(a1-4)]GlcNAc(b1-2)Man(a1-6)]Man(b1-4)GlcNAc(b1-4)[Fuc(a1-6)]GlcNAc", "in_short": "as §1"}, "[13]": {"biological_target": "Gal(b1-4)GlcNAc(b1-2)Man(a1-3)[Gal(b1-4)GlcNAc(b1-2)Man(a1-6)]Man(b1-4)GlcNAc(b1-4)GlcNAc", "in_short": "as §1"}, "[14]": {"biological_target": "Gal(b1-4)GlcNAc(b1-2)Man(a1-3)[GlcNAc(b1-4)][Gal(b1-4)GlcNAc(b1-2)Man(a1-6)]Man(b1-4)GlcNAc(b1-4)GlcNAc", "in_short": "as §1"}, "[15]": {"biological_target": "Gal(b1-4)GlcNAc(b1-2)[Gal(b1-4)GlcNAc(b1-4)]Man(a1-3)[GlcNAc(b1-4)][Gal(b1-4)GlcNAc(b1-2)[Gal(b1-4)GlcNAc(b1-6)]Man(a1-6)]Man(b1-4)GlcNAc(b1-4)GlcNAc", "in_short": "as §1"}, "[16]": {"biological_target": "Gal(b1-4)GlcNAc(b1-2)[Gal(b1-4)GlcNAc(b1-6)]Man(a1-6)[GlcNAc(b1-4)][Gal(b1-4)GlcNAc(b1-2)Man(a1-3)]Man(b1-4)GlcNAc(b1-4)GlcNAc", "in_short": "as §1"}, "[17]": {"biological_target": "Gal(b1-4)GlcNAc(b1-3)Gal(b1-4)GlcNAc(b1-3)Gal(b1-4)GlcNAc(b1-2)Man(a1-3)[Gal(b1-4)GlcNAc(b1-3)Gal(b1-4)GlcNAc(b1-3)Gal(b1-4)GlcNAc(b1-2)Man(a1-6)]Man(b1-4)GlcNAc(b1-4)GlcNAc", "in_short": "as §1"}, "[18]": {"biological_target": "Gal(b1-4)GlcNAc(b1-3)Gal(b1-4)GlcNAc(b1-3)Gal(b1-4)GlcNAc(b1-3)Gal(b1-4)GlcNAc(b1-2)[Gal(b1-4)GlcNAc(b1-3)Gal(b1-4)GlcNAc(b1-3)Gal(b1-4)GlcNAc(b1-3)Gal(b1-4)GlcNAc(b1-6)]Man(a1-6)[Gal(b1-4)GlcNAc(b1-3)Gal(b1-4)GlcNAc(b1-3)Gal(b1-4)GlcNAc(b1-3)Gal(b1-4)GlcNAc(b1-2)Man(a1-3)]Man(b1-4)GlcNAc(b1-4)[Fuc(a1-6)]GlcNAc", "in_short": "as §1"}, "[19]": {"biological_target": "Gal(b1-4)GlcNAc(b1-3)Gal(b1-4)GlcNAc(b1-3)Gal(b1-4)GlcNAc(b1-3)Gal(b1-4)GlcNAc(b1-3)Gal(b1-4)GlcNAc(b1-3)Gal(b1-4)GlcNAc(b1-2)Man(a1-3)[Gal(b1-4)GlcNAc(b1-3)Gal(b1-4)GlcNAc(b1-3)Gal(b1-4)GlcNAc(b1-3)Gal(b1-4)GlcNAc(b1-3)Gal(b1-4)GlcNAc(b1-3)Gal(b1-4)GlcNAc(b1-2)Man(a1-6)]Man(b1-4)GlcNAc(b1-4)GlcNAc", "in_short": "as §1"}, "Gal3S(b1-4)Glc6S": {"biological_target": "Gal3S(b1-4)Glc6S", "in_short": "as §1"}, "Gal6S(b1-4)GlcNAc6S": {"biological_target": "Gal6S(b1-4)GlcNAc6S", "in_short": "as §1"}, "GalNAc(a1-3)Gal": {"biological_target": "GalNAc(a1-3)Gal", "in_short": "as §1"}, "GalNAc(a1-3)GalNAc": {"biological_target": "GalNAc(a1-3)GalNAc", "in_short": "as §1"}, "GalNAc(b1-3)GalNAc": {"biological_target": "GalNAc(b1-3)GalNAc", "in_short": "as §1"}, "GalNAc(b1-4)GlcNAc": {"biological_target": "GalNAc(b1-4)GlcNAc", "in_short": "as §1"}, "[20]": {"biological_target": "GalNAc(b1-4)GlcNAc(b1-2)Man", "in_short": "as §1"}, "GalNAc(b1-4)GlcNAc6S": {"biological_target": "GalNAc(b1-4)GlcNAc6S", "in_short": "as §1"}, "GalNAc(b1-6)GalNAc": {"biological_target": "GalNAc(b1-6)GalNAc", "in_short": "as §1"}, "GlcA(b1-3)Gal": {"biological_target": "GlcA(b1-3)Gal", "in_short": "as §1"}}, "note": "The entries come from a sample that favours the strongest signals as a whole."}
{"binder": "B1", "values": [{"measurement": "glycan array binding signal (z-score)", "setting": "[1]", "result": -0.267}, {"measurement": "glycan array binding signal (z-score)", "setting": "[2]", "result": -0.236}, {"measurement": "glycan array binding signal (z-score)", "setting": "[3]", "result": 4.84}, {"measurement": "glycan array binding signal (z-score)", "setting": "[4]", "result": 4.11}, {"measurement": "glycan array binding signal (z-score)", "setting": "[5]", "result": -0.282}, {"measurement": "glycan array binding signal (z-score)", "setting": "[6]", "result": -0.239}, {"measurement": "glycan array binding signal (z-score)", "setting": "[7]", "result": -0.22}, {"measurement": "glycan array binding signal (z-score)", "setting": "[8]", "result": 4.32}, {"measurement": "glycan array binding signal (z-score)", "setting": "[9]", "result": 4.11}, {"measurement": "glycan array binding signal (z-score)", "setting": "[10]", "result": -0.267}, {"measurement": "glycan array binding signal (z-score)", "setting": "Gal(b1-3)Gal", "result": -0.286}, {"measurement": "glycan array binding signal (z-score)", "setting": "[11]", "result": -0.272}, {"measurement": "glycan array binding signal (z-score)", "setting": "[12]", "result": -0.265}, {"measurement": "glycan array binding signal (z-score)", "setting": "[13]", "result": -0.277}, {"measurement": "glycan array binding signal (z-score)", "setting": "[14]", "result": -0.308}, {"measurement": "glycan array binding signal (z-score)", "setting": "[15]", "result": -0.268}, {"measurement": "glycan array binding signal (z-score)", "setting": "[16]", "result": -0.307}, {"measurement": "glycan array binding signal (z-score)", "setting": "[17]", "result": -0.177}, {"measurement": "glycan array binding signal (z-score)", "setting": "[18]", "result": -0.272}, {"measurement": "glycan array binding signal (z-score)", "setting": "[19]", "result": -0.295}, {"measurement": "glycan array binding signal (z-score)", "setting": "Gal3S(b1-4)Glc6S", "result": -0.141}, {"measurement": "glycan array binding signal (z-score)", "setting": "Gal6S(b1-4)GlcNAc6S", "result": -0.295}, {"measurement": "glycan array binding signal (z-score)", "setting": "GalNAc(a1-3)Gal", "result": 4.28}, {"measurement": "glycan array binding signal (z-score)", "setting": "GalNAc(a1-3)GalNAc", "result": -0.266}, {"measurement": "glycan array binding signal (z-score)", "setting": "GalNAc(b1-3)GalNAc", "result": -0.307}, {"measurement": "glycan array binding signal (z-score)", "setting": "GalNAc(b1-4)GlcNAc", "result": 4.21}, {"measurement": "glycan array binding signal (z-score)", "setting": "[20]", "result": 4.13}, {"measurement": "glycan array binding signal (z-score)", "setting": "GalNAc(b1-4)GlcNAc6S", "result": 4.56}, {"measurement": "glycan array binding signal (z-score)", "setting": "GalNAc(b1-6)GalNAc", "result": -0.303}, {"measurement": "glycan array binding signal (z-score)", "setting": "GlcA(b1-3)Gal", "result": -0.309}]}
